# A selection: hits, their analogues and other compounds. The true share with any hit is near 2.1%.
# PfHsp90 yeast 2: growth inhibition of yeast expressing Plasmodium Hsp90 | 0.32% of 310,000 active | AID 504621 | inhibition, % at 9.4 µM | S. cerevisiae expressing PfHsp90, BacTiter-Glo ATP, 48 h; yeast lacking PDR1 and PDR3 efflux regulators;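 active = every replicate shows inhibition above about 80%, whatever the replicate mean, limit read from the data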;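 note: 0% = DMSO neutral controls and 100% = 20 µM radicicol positive controls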
# NSD2 HMT inh: blocks human histone methyltransferase NSD2; O96028; NSD2 peptide methylation, AlphaScreen, 120 min; inhibition, % at 12.5 µM; 0.54% of 310,000 active; AID 743445; in the data active = inhibition above about 50%
# SIRT5 inh: inhibitors of human sirtuin-5 desuccinylase; Q9NXA8; Purified SirT5, succinyl-peptide AMC, trypsin-coupled fluorescence; AID 652115; 1.1% of 330,000 active; inhibition, % at 15 µM; in the data active = inhibition above about 15%
# Casp6 inh: caspase-6 (human) enzyme inhibition; P55212; purified caspase-6, Z-VEID-R110 cleavage fluorescence; inhibition, % at 12.5 µM; 0.53% of 350,000 active;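 active = mean inhibition across replicates at least about 35%, with every replicate also reaching that limit, limit read from the data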;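 note: 0% = median of neutral control wells and 100% = no fluorescence left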
# ARNT-TACC3 inh: disruptors of human ARNT/TACC3 interaction; 0.66% of 390,000 active; AlphaScreen His-ARNT PAS-B/GST-TACC3 binding, luminescence; TACC3 fragment carries E629A point mutation; inhibition, % at 9.99 µM;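 active = mean inhibition of replicates at least 50% and at least half of replicates each reaching 50%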;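 note: 0% = complete ARNT plus TACC3 wells and 100% = ARNT alone without TACC3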
# Alpha artifact: counter-screen for NSD2 inhibitors: AlphaScreen artifacts; shares compounds with NSD2 HMT inh; AlphaScreen artifact counterscreen, preloaded methylated H4 peptide; AC35, µM (top dose mostly 10 µM), without a hit: top-dose activity change, negative = signal loss; 9.4% of 1,500 active; AID 1053174; call rule not given here
# Numbers without * were called inactive; / = not tested or not shown.
SMILES,PfHsp90 yeast 2,NSD2 HMT inh,SIRT5 inh,Casp6 inh,ARNT-TACC3 inh,Alpha artifact
COC1=CC(=O)c2nc(Cl)ccc2C1=O,/,127.5*,2.6,99.7*,/,-2.1%
CNC(=O)C[C@@H]1CC[C@@H]2[C@@H](COc3ccc(NC(=O)Nc4ccc(F)c(F)c4)cc3C(=O)N2C)O1,/,/,-1.1,0.9,-8.4,/
CCN(CC)CCNc1nc(SC)nc2sc3c(c12)CCN(C)C3,15.6,62.1*,-9.6,-62.0,17.3,-7.2%
COc1ccc2c3c(n(C)c2c1)[C@@H](CO)N(CC1CC1)CC31CN(Cc2ccc(F)cc2)C1,/,/,-1.7,-2.2,/,/
Cc1ccc(S(=O)(=O)/N=C2\C=C(Nc3cccc(C(=O)O)c3)C(=O)c3ccccc32)cc1,23.4,171.8*,-3.0,99.4*,/,-15.7%
COc1ccccc1-c1ccc([C@H]2[C@H](CO)N(C(C)=O)C23CN(C(C)=O)C3)cc1,/,/,2.5,0.7,/,/
CCN1C(=O)/C(=C\c2ccc(-c3ccc([N+](=O)[O-])cc3OC)o2)SC1=Nc1cccc(C(=O)O)c1,-15.0,60.5*,9.1,25.6,-14.0,-6.5%
O=C(NCC[C@H]1CC[C@H](NC(=O)c2cccnc2)[C@H](CO)O1)Nc1ccc(C(F)(F)F)cc1,/,/,2.7,-161.5,-2.0,/
C[C@@H]1CCCCO[C@H](CN(C)C(=O)c2ccccc2)[C@@H](C)CN([C@@H](C)CO)C(=O)c2cc(NC(=O)Nc3ccccc3)ccc2O1,/,/,4.6,-2.5,5.7,/
Cc1ccc(SC(CC(=O)c2ccc(F)cc2)C(=O)O)cc1 (stereo unspecified),25.5,1.4,2.5,8.3,10.2,/
COc1cc(Br)c(C(=O)c2nccc3cc(OC)c(OC)cc23)cc1OC,-10.0,99.3*,1.0,97.1*,10.2,-4.9%
Cc1nc(N2C(=O)C(=O)/C(=C(/O)c3ccccc3)C2c2ccco2)sc1C (stereo unspecified),-11.8,-2.2,/,/,8.2,/
COc1cc(CCc2ccccc2)c(C(=O)O)c(O)c1CC=C(C)C,18.3,/,/,1.7,0.7,/
CC[n+]1ccc(/C=C/c2ccc(N(C)C)cc2)c2ccccc21,56.5,94.2*,3.8,-6.9,38.1,8.67µM*
CC(C)NC1CCC(Nc2ccnc3cc(Cl)ccc23)CC1 (stereo unspecified),-11.0,81.2*,/,-13.6,-8.0,-2.7%
CCOc1ccccc1NC(=O)CSc1nc2nc(-c3cccs3)cc(C(F)(F)F)c2c(=O)[nH]1,19.6,84.3*,-6.6,-1.6,-5.7,-1.2%
CO[C@@H]1CN(C)C(=O)c2ccc(NC(=O)C3CCOCC3)cc2OC[C@H](C)NC[C@@H]1C,/,/,-2.6,4.4,16.9,/
Nc1cc(=O)[nH]c(SCC(=O)Nc2cc(Cl)cc(Cl)c2)n1,-20.2,0.8,/,/,-3.2,/
O=C(CCN1CCCCC1)NCC[C@@H]1CC[C@H](NC(=O)Cc2cccnc2)[C@@H](CO)O1,/,/,-3.2,/,/,/
O=C(O)COc1ccc2c(c1)O/C(=C\c1ccco1)C2=O,3.6,65.9*,10.9,51.7*,/,-2.1%
CCN(C(=O)/C=C/c1ccc2c(c1)OCO2)c1ccccc1,-6.7,61.7*,/,/,-10.9,3.3%
C[C@@H]1CN([C@H](C)CO)C(=O)Cc2cc(NS(=O)(=O)c3cn(C)cn3)ccc2O[C@@H]1CN(C)Cc1ccncc1,/,/,-4.0,1.9,-2.3,/
Cn1c(=O)[nH]c2nnc(-c3ccc(Cl)c(Cl)c3)nc2c1=O,-6.6,106.6*,/,-3.6,-6.1,-1.6%
CN(C)c1cc(Nc2ccc(O)cc2)c([N+](=O)[O-])c2nonc12,-1.0,0.2,-2.4,2.5,-9.3,/
COCCN(C(=O)CNC(=O)c1ccco1)C(C(=O)NC1CCCC1)c1ccc(OC)cc1 (stereo unspecified),14.2,110.4*,-4.5,-0.4,2.7,-2.0%
SMILES,PfHsp90 yeast 2,NSD2 HMT inh,SIRT5 inh,Casp6 inh,ARNT-TACC3 inh,Alpha artifact
Cc1ccccc1NCC(=O)Nc1cc(S(=O)(=O)N2CCCCC2)ccc1C,/,56.6*,2.5,-1.6,-8.1,-6.7%
CCc1cc(OCCN2C(=O)NC(C)(C)C2=O)ccc1Cl,-28.6,71.8*,/,/,-1.9,-3.1%
C[C@@H]1CN([C@H](C)CO)C(=O)c2cc(NC(=O)Cc3ccccc3)ccc2O[C@@H]1CN(C)C(=O)Nc1ccccc1,/,/,-1.1,-0.5,-1.6,/
O=C(C[C@H]1CC[C@H]2[C@@H](COC[C@H](O)CN2Cc2nccs2)O1)NCc1ccc(Cl)cc1,/,/,-0.5,-3.0,-4.3,/
COc1ccc(C(=O)Nc2c3c(nn2-c2ccc(Cl)cc2)CS(=O)(=O)C3)cc1,14.4,69.4*,-0.9,-2.1,/,-1.4%
Cc1ccc2cccc(NC3OC(=O)c4ccccc43)c2n1 (stereo unspecified),-8.0,86.9*,/,/,6.7,-5.1%
Cc1cccc(-c2ccc([C@H]3[C@H](CO)N4C(=O)CN(C(=O)c5cccnc5)C[C@@H]34)cc2)c1,/,/,-3.3,-0.2,/,/
Cc1cc2c(N)cccc2nn1,/,98.8*,/,/,31.4,-6.5%
O=C(Nc1cc(F)ccc1F)N1CC(=O)N2[C@H](CO)[C@H](c3ccc(C#CC4CCCCC4)cc3)[C@H]2C1,/,/,8.4,-2.6,/,/
CCCN(CCC)CCCNC(=S)Nc1ccc2nc(N3CCN(CC)CC3)cc(C)c2c1,2.6,69.7*,3.7,-61.6,15.8,-10.1%
N#CCC(=O)c1sccc1-n1cccc1,2.4,91.9*,4.3,19.5,6.5,-4.6%
CN1CCN(C2=C(Cl)C(=O)c3ccccc3C2=O)CC1,5.5,106.1*,6.2,98.6*,22.6,-3.4%
CCCCNC1=CC(=O)C(=O)c2ccccc21,-9.8,140.5*,-0.4,28.1,-3.6,-2.5%
S=c1[nH]nc(-c2cc(-c3ccccc3)n[nH]2)n1/N=C/c1cccc2ccccc12,/,7.2,/,/,/,/
COc1ccccc1S(=O)(=O)N[C@@H]1CC[C@@H](CCNC(=O)C2CCOCC2)O[C@@H]1CO,/,/,6.0,-0.3,-5.5,/
NS(=O)(=O)c1ccc(CNC(=O)CCCSc2ccccc2)cc1,8.3,82.2*,4.6,0.5,0.7,-7.0%
C[C@H](NC(=O)C[C@@H]1C=C[C@@H](NC(=O)C2CCOCC2)[C@@H](CO)O1)c1ccccc1,/,/,4.0,10.4,-5.2,/
CCOC(=O)C1(C)CCCN1C(=O)c1cccc(F)c1 (stereo unspecified),/,58.5*,-2.7,-3.5,/,1.1%
CCOc1ccc(NC(=O)CSc2nnc(C34CC5CC(CC(C5)C3)C4)n2C)cc1,8.2,68.8*,/,/,5.9,-2.0%
O=C(CC1SC2=NCCN2C1=O)Nc1ccccc1 (stereo unspecified),-7.9,115.2*,/,/,1.5,-3.1%
CO[C@@H]1CN(C)C(=O)c2cc(NC(=O)C3CCC3)ccc2OC[C@H](C)N(Cc2nccs2)C[C@@H]1C,/,/,5.4,2.9,-10.3,/
COc1ccccc1N1CCN(S(=O)(=O)c2ccc3c(c2)NC(=O)C(C)S3)CC1 (stereo unspecified),-37.4,-2.3,-0.2,-4.8,0.8,/
CC(=O)OCC(=O)[C@@]1(O)CC[C@H]2[C@@H]3C[C@H](C)C4=CC(=O)C=C[C@]4(C)[C@H]3[C@@H](O)C[C@@]21C,3.0,/,-0.4,-3.8,1.8,/
Cc1ccc(S(=O)(=O)Nc2ccc3c(c2)C(=O)N(C)[C@H]2CC[C@H](CC(=O)O)O[C@@H]2CO3)cc1,/,/,0.6,-1.0,4.8,/

# Screens from PubChem.
